An excerpt weighted towards active compounds, which were near 4.1% of everything screened.
TIM10 inh = inhibits growth of TIM10 yeast strain | inhibition, % at 10 µM | 330,000 tested, 1.4% active | S. cerevisiae TIM10 strain growth, BacTiter-Glo luminescence, 24 h | AID 463195;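 active means inhibition of 40% or more at the single tested concentration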;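 further: wild-type TIM10 isogenic control strain grown at permissive 25 °C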
tim10-1 inh = growth inhibitors of tim10-1 mutant yeast. S. cerevisiae tim10-1 ts strain growth, BacTiter-Glo, 24 h. inhibition, % at 20 µM. 330,000 tested, 2.2% active;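 active means inhibition of at least 40%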;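 further: mutant grown at 25 °C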
NALP1 inh = blocks the NALP1 inflammasome reconstituted in yeast | AID 2071 | S. cerevisiae NALP1/ASC/caspase-1 growth, X-gal OD620, 72 h | inhibition, % at 10 µM | 280,000 tested, 0.61% active; in the data active means inhibition mostly above about 24%, no sharp cut-off; inactive means mostly below about 32%
PfHsp90 set2 = growth inhibition of yeast expressing Plasmodium Hsp90; S. cerevisiae expressing PfHsp90, BacTiter-Glo ATP, 48 h; yeast lacking PDR1 and PDR3 efflux regulators; inhibition, % at 9.4 µM; 310,000 tested, 0.32% active; AID 504621;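 active means every replicate shows inhibition above about 80%, whatever the replicate mean, limit read from the data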
tim23-1 inh = growth inhibitors of tim23-1 mutant yeast; S. cerevisiae tim23-1 growth, BacTiter-Glo luminescence, 24 h; inhibition, % at 20 µM; 330,000 tested, 1.3% active; AID 463212;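 active means growth inhibition of the mutant yeast at or above 50%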;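 further: temperature-sensitive mutant grown at 25 °C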
NALP3 yeast inh = inhibitors of NALP3 inflammasome in yeast. Yeast reconstituted NLRP3/ASC/caspase-1, beta-gal luminescence, 24 h. inhibition, % at 10 µM. 330,000 tested, 0.39% active;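 active means inhibition of 50% or more; inactive means inhibition below 50%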
tim10-1 confirm = confirmation of tim10-1 mutant yeast growth inhibitors; S. cerevisiae tim10-1 ts strain growth, BacTiter-Glo, 24 h; 7,400 tested, 56% active; shares compounds with tim10-1 inh; inhibition, % at 20 µM;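 active means inhibition of yeast growth at or above a set limit in either of two repeat tests at 20 µM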;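 further: tim10-1 mutant grown at permissive 25 °C to find synthetic lethal compounds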
A number is an active result; – = inactive; · = no result shown.

SMILES | TIM10 inh | tim10-1 inh | NALP1 inh | PfHsp90 set2 | tim23-1 inh | NALP3 yeast inh | tim10-1 confirm
N#CCCN(C(=O)c1cc2c(s1)-c1ccccc1S(=O)(=O)C2)c1ccccc1 | – | – | – | – | – | – | ·
O=C1/C(=C/c2ccccc2)SC(=S)N1CC(=O)N1CCCCC1c1cccnc1 (stereo not drawn) | – | 46.9 | – | – | – | – | –
CCCCc1ccc(NS(=O)(=O)c2cccs2)cc1 | – | 40.6 | – | · | – | – | –
COc1ccc(C(=O)NCC(=O)OCC(=O)NC23CC4CC(CC(C4)C2)C3)cc1 | – | – | · | – | – | – | ·
CCOC(=O)N1CCC(NC(=O)CC2C(=O)NCCN2Cc2ccccc2)CC1 (stereo not drawn) | – | – | – | – | – | – | ·
CCOc1ccccc1NC(=O)C(OC(=O)c1cnccn1)c1ccccc1 (stereo not drawn) | – | – | · | · | – | – | ·
CCOC(=O)c1c(NC(=O)COC(=O)CC(NC(C)=O)c2ccccc2)sc(C(=O)NC)c1C (stereo not drawn) | – | – | · | – | – | – | ·
CCCCN(C)C(=S)Nc1ccc(Oc2ccccc2)cc1 | – | – | – | – | – | – | ·
CCOc1cc(-c2c(C#N)c(N)nc3c2CCCC3C)ccc1O (stereo not drawn) | – | 46 | – | – | – | – | 35
Cc1ccc(C(=O)O/N=C(\N)c2ccc(Br)cc2)cc1C | – | – | – | – | – | – | ·
CCc1nc2c(c(=O)c3ccccc3n2C)c(=O)n1C1CCCCCC1 | – | 40.5 | – | – | – | – | –
CCC1CCCCN1S(=O)(=O)c1ccc(C(=O)Nc2nnc(-c3cccs3)o2)cc1 (stereo not drawn) | – | 44.9 | – | – | – | – | –
Cc1nnc(SCC(=O)Nc2cc(C(F)(F)F)ccc2N2CCOCC2)o1 | – | – | – | · | – | – | ·
O=C(O)C1OC1(c1ccccc1Cl)c1ccccc1Cl (stereo not drawn) | · | · | · | – | · | · | ·
Cc1c(C)c2ccc(Oc3ccc([N+](=O)[O-])cc3C(F)(F)F)c(C)c2oc1=O | – | 40.3 | – | – | – | – | –
O=C(c1cc(=O)c2ccccc2o1)N1CCN(c2cccc(Cl)c2)CC1 | – | 44.5 | – | · | – | – | –
CC(C)Oc1ccc(CNC(=O)CCC(=O)N2CCSc3ccccc32)cc1 | – | – | – | – | – | – | ·
COCCNC(=S)N/N=C(\C)c1ccc(O)cc1 | – | – | – | – | – | – | ·
O=[N+]([O-])c1cc(S(=O)(=O)Nc2ccccc2)ccc1N1CCN(c2ccc(O)cc2)CC1 | – | – | – | – | – | – | ·
Cc1c(NC(=O)CSc2nncn2-c2ccccc2)c(=O)n(-c2ccccc2)n1C | – | – | · | · | – | – | ·
COc1ccc(CC(=O)OCC(=O)NC(=O)NC23CC4CC(CC(C4)C2)C3)cc1 | – | 40 | – | – | – | – | –
Cc1ccc(S(=O)(=O)Nc2ccc(Nc3ccccc3)cc2)cc1 | – | 43 | – | – | – | – | –
COc1ccc(CCNc2oc(COc3ccccc3)nc2C#N)cc1 | – | 47 | – | – | – | – | 43
CC(Sc1nnc(CN2CCCC2)n1Cc1ccccc1)C(=O)Nc1ccc(F)cc1Cl (stereo not drawn) | · | · | · | – | · | · | ·
N/C(=N\OC(=O)c1cccc(Cl)c1)c1ccccn1 | – | 45 | – | – | – | – | 33
SMILES | TIM10 inh | tim10-1 inh | NALP1 inh | PfHsp90 set2 | tim23-1 inh | NALP3 yeast inh | tim10-1 confirm
COC(=O)c1ccccc1NC(=O)CSc1nnc(-c2cccnc2)o1 | – | – | – | – | – | – | ·
N#Cc1c(N)nc(SCC(=O)C23CC4CC(CC(C4)C2)C3)c(C#N)c1-c1ccc(Cl)cc1 | – | 45 | – | – | – | – | 43
CCOc1ccccc1NC(=S)NCCc1ccccc1 | – | 42.2 | – | – | – | – | –
CCOC(=O)c1cccc(NC(=O)c2ccc(-n3cnnn3)cc2)c1 | – | – | · | – | – | – | ·
C/C(CC(=O)Nc1ccc(N(C)C)cc1)=N\NC(=O)c1ccccn1 | – | 49 | – | – | – | – | 32
COc1ccc(NC(=O)C(Cc2cc(C)cc(C)c2)C(C)C(=O)O)cc1 (stereo not drawn) | – | – | – | – | – | – | ·
O=C(CNC(=S)N(Cc1ccccc1)Cc1ccccc1F)NCCc1ccccc1 | – | 41 | – | · | – | – | –
CCc1nn(-c2ccccc2)c(=S)c2ccccc12 | – | 46 | – | – | – | – | 52
Cc1cccc(NC(=O)c2cnccn2)c1 | – | – | – | – | – | – | ·
Cc1nn(-c2ccccc2)c(Cl)c1/C=N/Nc1ccc(S(=O)(=O)Nc2ccccc2C(=O)O)cc1[N+](=O)[O-] | – | 42.3 | – | – | – | – | 36.3
O=C(CCC(=O)Nc1ccccc1Cl)NN=C1CCCC1 | – | – | – | – | – | – | ·
COCCNc1ncnc2c1cnn2Cc1ccc(Cl)cc1 | – | – | – | – | – | – | ·
O=C(Oc1c(CN2CCOCC2)cc(Cl)c2cccnc12)c1ccccc1 | – | 51 | – | – | – | – | –
OC(COc1ccc2cc(Br)ccc2c1)CN1CCN(c2ccccn2)CC1 (stereo not drawn) | – | 41 | – | – | – | – | –
Nc1ncnc(Oc2cccc(C(F)(F)F)c2)c1[N+](=O)[O-] | – | 43 | – | – | – | – | –
CCOc1ccc(NC(=S)Nc2cccc3cnccc23)cc1 | – | – | – | – | – | – | ·
CN(Cc1ccccc1)c1ncnc2ccc(Br)cc12 | – | 41.9 | – | – | – | – | –
Cc1ccc(S(=O)(=O)NCc2ccccc2)cc1 | – | – | – | – | – | – | ·
Cc1ccc(/C=C(\C#N)c2nn(-c3ccccc3)c(N)c2C#N)cc1 | – | 40 | – | – | – | – | –
CCOC(=O)N1CCN(S(=O)(=O)c2ccc(C(=O)N(CCCN(C)C)c3nc4ccc(CC)cc4s3)cc2)CC1 | – | 43 | – | – | – | – | –
CCN(C(=O)CSc1ncccc1C(=O)OC(C)C)c1cccc(C)c1 | – | 42 | – | · | – | – | –
Cc1cc(C)cc(NC(=O)c2sc3nc4n(c(=O)c3c2C)CCC4)c1 | – | 43 | – | – | – | – | –
CNc1sc(C(=O)c2cccs2)c(N)c1-c1nc2ccccc2s1 | – | 48.2 | – | – | – | – | 48.1
Cc1nonc1C1CCCN1Cc1cn[nH]c1-c1ccc(-c2ccccc2)cc1 (stereo not drawn) | – | – | – | – | – | – | ·
Cc1ccc([N+](=O)[O-])cc1S(=O)(=O)Nc1ccc(C(=O)NCC2CCCO2)cc1 (stereo not drawn) | – | – | · | – | – | – | ·
O=C(CN1CCN(S(=O)(=O)c2ccc(Cl)c(Cl)c2)CC1)N1CCCC1 | – | – | · | – | – | – | ·
CN(C)CCCN(C(=O)c1ccc(C(=O)c2ccccc2)cc1)c1nc2c(F)cccc2s1 | – | 47 | – | – | – | – | –
COc1ccccc1CNC(=O)COc1ccc(S(=O)(=O)N2CCCC2)cc1 | – | – | – | – | – | – | ·
